{
  "source": "paper PMC5540273",
  "about": "(PLoS ONE, 2017)",
  "conditions_in_all_cases": "n = 1",
  "key": {"QSK": {"system": "QSK"}, "RAF1": {"system": "RAF1"}, "RET": {"system": "RET"}, "RIOK1": {"system": "RIOK1"}, "RIOK2": {"system": "RIOK2"}, "RIOK3": {"system": "RIOK3"}, "RIPK1": {"system": "RIPK1"}, "RIPK2": {"system": "RIPK2"}, "RIPK4": {"system": "RIPK4"}, "RIPK5": {"system": "RIPK5"}, "ROCK1": {"system": "ROCK1"}, "ROCK2": {"system": "ROCK2"}, "ROS1": {"system": "ROS1"}, "[1]": {"system": "RPS6KA4(Kin.Dom.1-N-terminal)"}, "[2]": {"system": "RPS6KA4(Kin.Dom.2-C-terminal)"}, "[3]": {"system": "RPS6KA5(Kin.Dom.1-N-terminal)"}, "[4]": {"system": "RPS6KA5(Kin.Dom.2-C-terminal)"}, "[5]": {"system": "T1, RSK1(Kin.Dom.1-N-terminal)", "T1 construct": "gene RPS6KA1"}, "[6]": {"system": "T2, RSK1(Kin.Dom.2-C-terminal)", "T2 construct": "gene RPS6KA1"}, "[7]": {"system": "T3, RSK2(Kin.Dom.1-N-terminal)", "T3 construct": "gene RPS6KA3"}, "[8]": {"conditions": "concentration: 1 μM, replicates: in singlicate"}},
  "note": "Read-outs that look alike come from different tables or passages of the source.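 Also: KINOMEscan kinase panel screen.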",
  "data": [
    {"compound": "Cc1cccc(-c2nc(C)cc(Nc3ccncc3)n2)n1", "note": "[GSK257997]", "values": [
      {"measurement": "%Inh", "setting": "QSK; [8]", "value": 0, "unit": "%"},
      {"measurement": "%Inh", "setting": "RAF1; [8]", "value": 100, "unit": "%"},
      {"measurement": "%Inh", "setting": "RET; [8]", "value": 18, "unit": "%"},
      {"measurement": "%Inh", "setting": "RIOK1; [8]", "value": 20, "unit": "%"},
      {"measurement": "%Inh", "setting": "RIOK2; [8]", "value": 16, "unit": "%"},
      {"measurement": "%Inh", "setting": "RIOK3; [8]", "value": 14, "unit": "%"},
      {"measurement": "%Inh", "setting": "RIPK1; [8]", "value": 8, "unit": "%"},
      {"measurement": "%Inh", "setting": "RIPK2; [8]", "value": 19, "unit": "%"},
      {"measurement": "%Inh", "setting": "RIPK4; [8]", "value": 7, "unit": "%"},
      {"measurement": "%Inh", "setting": "RIPK5; [8]", "value": 0, "unit": "%"},
      {"measurement": "%Inh", "setting": "ROCK1; [8]", "value": 25, "unit": "%"},
      {"measurement": "%Inh", "setting": "ROCK2; [8]", "value": 10, "unit": "%"},
      {"measurement": "%Inh", "setting": "ROS1; [8]", "value": 43, "unit": "%"},
      {"measurement": "%Inh", "setting": "[1]; [8]", "value": 8, "unit": "%"},
      {"measurement": "%Inh", "setting": "[2]; [8]", "value": 0, "unit": "%"},
      {"measurement": "%Inh", "setting": "[3]; [8]", "value": 7, "unit": "%"},
      {"measurement": "%Inh", "setting": "[4]; [8]", "value": 0, "unit": "%"},
      {"measurement": "%Inh", "setting": "[5]; [8]", "value": 29, "unit": "%"},
      {"measurement": "%Inh", "setting": "[6]; [8]", "value": 2, "unit": "%"},
      {"measurement": "%Inh", "setting": "[7]; [8]", "value": 0, "unit": "%"}
    ]},
    {"compound": "COc1ccccc1CNC(=O)c1cc(C(=O)c2ccccc2C)c[nH]1", "note": "[GSK364507]", "values": [
      {"measurement": "%Inh", "setting": "QSK; [8]", "value": 8, "unit": "%"},
      {"measurement": "%Inh", "setting": "RAF1; [8]", "value": 25, "unit": "%"},
      {"measurement": "%Inh", "setting": "RET; [8]", "value": 14, "unit": "%"},
      {"measurement": "%Inh", "setting": "RIOK1; [8]", "value": 30, "unit": "%"},
      {"measurement": "%Inh", "setting": "RIOK2; [8]", "value": 0, "unit": "%"},
      {"measurement": "%Inh", "setting": "RIOK3; [8]", "value": 1, "unit": "%"},
      {"measurement": "%Inh", "setting": "RIPK1; [8]", "value": 0, "unit": "%"},
      {"measurement": "%Inh", "setting": "RIPK2; [8]", "value": 9, "unit": "%"},
      {"measurement": "%Inh", "setting": "RIPK4; [8]", "value": 19, "unit": "%"},
      {"measurement": "%Inh", "setting": "RIPK5; [8]", "value": 0, "unit": "%"},
      {"measurement": "%Inh", "setting": "ROCK1; [8]", "value": 12, "unit": "%"},
      {"measurement": "%Inh", "setting": "ROCK2; [8]", "value": 10, "unit": "%"},
      {"measurement": "%Inh", "setting": "ROS1; [8]", "value": 0, "unit": "%"},
      {"measurement": "%Inh", "setting": "[1]; [8]", "value": 5, "unit": "%"},
      {"measurement": "%Inh", "setting": "[2]; [8]", "value": 0, "unit": "%"},
      {"measurement": "%Inh", "setting": "[3]; [8]", "value": 5, "unit": "%"},
      {"measurement": "%Inh", "setting": "[4]; [8]", "value": 21, "unit": "%"},
      {"measurement": "%Inh", "setting": "[5]; [8]", "value": 25, "unit": "%"},
      {"measurement": "%Inh", "setting": "[6]; [8]", "value": 0, "unit": "%"},
      {"measurement": "%Inh", "setting": "[7]; [8]", "value": 4, "unit": "%"}
    ]},
    {"compound": "Cc1ccc(NC(=O)Nc2cccc(C(F)(F)F)c2)cc1", "note": "[GSK955403]", "values": [
      {"measurement": "%Inh", "setting": "QSK; 1 µM", "value": 0, "unit": "%"},
      {"measurement": "%Inh", "setting": "RAF1; 1 µM", "value": 8, "unit": "%"},
      {"measurement": "%Inh", "setting": "RET; 1 µM", "value": 0, "unit": "%"},
      {"measurement": "%Inh", "setting": "RIOK1; 1 µM", "value": 17, "unit": "%"},
      {"measurement": "%Inh", "setting": "RIOK2; 1 µM", "value": 0, "unit": "%"},
      {"measurement": "%Inh", "setting": "RIOK3; 1 µM", "value": 0, "unit": "%"},
      {"measurement": "%Inh", "setting": "RIPK1; 1 µM", "value": 7, "unit": "%"},
      {"measurement": "%Inh", "setting": "RIPK2; 1 µM", "value": 8, "unit": "%"},
      {"measurement": "%Inh", "setting": "RIPK4; 1 µM", "value": 0, "unit": "%"},
      {"measurement": "%Inh", "setting": "RIPK5; 1 µM", "value": 0, "unit": "%"},
      {"measurement": "%Inh", "setting": "ROCK1; 1 µM", "value": 0, "unit": "%"},
      {"measurement": "%Inh", "setting": "ROCK2; 1 µM", "value": 0, "unit": "%"},
      {"measurement": "%Inh", "setting": "ROS1; 1 µM", "value": 0, "unit": "%"},
      {"measurement": "%Inh", "setting": "[1]; 1 µM", "value": 0, "unit": "%"},
      {"measurement": "%Inh", "setting": "[2]; 1 µM", "value": 1, "unit": "%"},
      {"measurement": "%Inh", "setting": "[3]; 1 µM", "value": 3, "unit": "%"},
      {"measurement": "%Inh", "setting": "[4]; 1 µM", "value": 6, "unit": "%"},
      {"measurement": "%Inh", "setting": "[5]; 1 µM", "value": 1, "unit": "%"},
      {"measurement": "%Inh", "setting": "[6]; 1 µM", "value": 6, "unit": "%"},
      {"measurement": "%Inh", "setting": "[7]; 1 µM", "value": 0, "unit": "%"}
    ]},
    {"compound": "O=c1cc(N2CCOCC2)nc2n(Cc3cccc(Cl)c3Cl)ccn12", "note": "[GSK2286295]", "values": [
      {"measurement": "%Inh", "setting": "QSK; [8]", "value": 1, "unit": "%"},
      {"measurement": "%Inh", "setting": "RAF1; [8]", "value": 7, "unit": "%"},
      {"measurement": "%Inh", "setting": "RET; [8]", "value": 1, "unit": "%"},
      {"measurement": "%Inh", "setting": "RIOK1; [8]", "value": 42, "unit": "%"},
      {"measurement": "%Inh", "setting": "RIOK2; [8]", "value": 56, "unit": "%"},
      {"measurement": "%Inh", "setting": "RIOK3; [8]", "value": 19, "unit": "%"},
      {"measurement": "%Inh", "setting": "RIPK1; [8]", "value": 0, "unit": "%"},
      {"measurement": "%Inh", "setting": "RIPK2; [8]", "value": 6, "unit": "%"},
      {"measurement": "%Inh", "setting": "RIPK4; [8]", "value": 6, "unit": "%"},
      {"measurement": "%Inh", "setting": "RIPK5; [8]", "value": 0, "unit": "%"},
      {"measurement": "%Inh", "setting": "ROCK1; [8]", "value": 0, "unit": "%"},
      {"measurement": "%Inh", "setting": "ROCK2; [8]", "value": 34, "unit": "%"},
      {"measurement": "%Inh", "setting": "ROS1; [8]", "value": 7, "unit": "%"},
      {"measurement": "%Inh", "setting": "[1]; [8]", "value": 17, "unit": "%"},
      {"measurement": "%Inh", "setting": "[2]; [8]", "value": 0, "unit": "%"},
      {"measurement": "%Inh", "setting": "[3]; [8]", "value": 11, "unit": "%"},
      {"measurement": "%Inh", "setting": "[4]; [8]", "value": 0, "unit": "%"},
      {"measurement": "%Inh", "setting": "[5]; [8]", "value": 22, "unit": "%"},
      {"measurement": "%Inh", "setting": "[6]; [8]", "value": 0, "unit": "%"},
      {"measurement": "%Inh", "setting": "[7]; [8]", "value": 0, "unit": "%"}
    ]},
    {"compound": "CN1C(=O)C(Nc2ccc(Cl)c(C(=O)O)c2)=C(c2ccc(Cl)cc2)C1=O", "note": "[SB-404290]", "values": [
      {"measurement": "%Inh", "setting": "QSK; [8]", "value": 40, "unit": "%"},
      {"measurement": "%Inh", "setting": "RAF1; [8]", "value": 0, "unit": "%"},
      {"measurement": "%Inh", "setting": "RET; [8]", "value": 0, "unit": "%"},
      {"measurement": "%Inh", "setting": "RIOK1; [8]", "value": 0, "unit": "%"},
      {"measurement": "%Inh", "setting": "RIOK2; [8]", "value": 0, "unit": "%"},
      {"measurement": "%Inh", "setting": "RIOK3; [8]", "value": 18, "unit": "%"},
      {"measurement": "%Inh", "setting": "RIPK1; [8]", "value": 0, "unit": "%"},
      {"measurement": "%Inh", "setting": "RIPK2; [8]", "value": 0, "unit": "%"},
      {"measurement": "%Inh", "setting": "RIPK4; [8]", "value": 18, "unit": "%"},
      {"measurement": "%Inh", "setting": "RIPK5; [8]", "value": 17, "unit": "%"},
      {"measurement": "%Inh", "setting": "ROCK1; [8]", "value": 5, "unit": "%"},
      {"measurement": "%Inh", "setting": "ROCK2; [8]", "value": 0, "unit": "%"},
      {"measurement": "%Inh", "setting": "ROS1; [8]", "value": 18, "unit": "%"},
      {"measurement": "%Inh", "setting": "[1]; [8]", "value": 0, "unit": "%"},
      {"measurement": "%Inh", "setting": "[2]; [8]", "value": 2, "unit": "%"},
      {"measurement": "%Inh", "setting": "[3]; [8]", "value": 0, "unit": "%"},
      {"measurement": "%Inh", "setting": "[4]; [8]", "value": 0, "unit": "%"},
      {"measurement": "%Inh", "setting": "[5]; [8]", "value": 0, "unit": "%"},
      {"measurement": "%Inh", "setting": "[6]; [8]", "value": 12, "unit": "%"},
      {"measurement": "%Inh", "setting": "[7]; [8]", "value": 28, "unit": "%"}
    ]}
  ]
}
